Shown are actives, neighbours in structure and some others; about 2.3% of the full set was active somewhere.
CHRM1 PAM: positive allosteric modulators of human M1 muscarinic receptor | 0.088% of 360,000 active | P11229 | CHO-K1 hM1, Fluo-8 calcium fluorescence, ACh EC20; 0% = ACh EC20, 100% = maximal ACh | activation, % at 3 µM; in the data active = activation above about 19%, passing the limit was not always enough
Target sequence (P11229 whole entry, looked up): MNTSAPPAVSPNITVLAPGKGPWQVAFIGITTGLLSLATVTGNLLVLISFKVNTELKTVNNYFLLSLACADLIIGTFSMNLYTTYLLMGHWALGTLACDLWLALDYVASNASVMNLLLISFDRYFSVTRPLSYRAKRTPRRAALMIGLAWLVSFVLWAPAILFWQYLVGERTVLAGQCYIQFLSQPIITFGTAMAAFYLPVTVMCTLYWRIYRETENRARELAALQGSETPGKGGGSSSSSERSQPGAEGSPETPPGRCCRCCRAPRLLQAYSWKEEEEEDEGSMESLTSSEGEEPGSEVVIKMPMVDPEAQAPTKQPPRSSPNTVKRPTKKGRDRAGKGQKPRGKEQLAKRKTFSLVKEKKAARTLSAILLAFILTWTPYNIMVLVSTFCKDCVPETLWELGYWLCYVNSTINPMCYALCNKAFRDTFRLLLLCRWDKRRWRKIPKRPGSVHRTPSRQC
CHO-K1 Ca ag: nonselective activator or artifact in parental CHO-K1 cells; Fluo-8 calcium fluorescence; scaled to maximal ATP response, vehicle zero; activation, % at 3 µM; 0.48% of 360,000 active; in the data active = activation above about 15%;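 note: untransfected CHO-K1 host cells lacking M1 receptor as counterscreen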
CHRM1 agonist: human M1 muscarinic receptor agonism. CHO-K1 hM1, Fluo-8 calcium fluorescence, agonist mode; 0% DMSO, 100% acetylcholine EC100. activation, % at 3 µM. 0.33% of 360,000 active;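 active = activation above the run's mean compound activation plus 3 SD, cut at about 16% in these data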;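 note: peak over basal fluorescence ratio within a 140 s kinetic read after compound addition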
CHO-K1 Ca antag: counter-screen for M1 antagonists: effect in parental CHO-K1 cells; ATP-induced calcium, Fluo-8 fluorescence; inhibition, % at 3 µM; 0.6% of 360,000 active;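 active = inhibition above a per-plate cutoff, the plate's mean sample inhibition plus 3 SD, cut at about 24% in these data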
M1 antag: antagonists of human M1 muscarinic receptor; P11229; CHO-K1 hM1, Fluo-8 calcium fluorescence, ACh EC80 antagonist; inhibition, % at 3 µM; 1.3% of 360,000 active;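 active = percent inhibition above its own plate's cutoff, namely the mean of that plate's compound wells plus 3 SD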;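 note: peak over basal fluorescence ratio during 140 s after agonist addition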
M1 PAM parental: counter-screen for M1 PAMs: effect in parental CHO-K1 cells; ATP EC20, Fluo-8 calcium fluorescence; 0% at ATP EC20, 100% at ATP max; activation, % at 3 µM; 0.02% of 360,000 active;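 active = activation above the run cutoff, the mean activation of all test compounds plus 3 SD, cut at about 40% in these data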;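 note: peak over basal fluorescence ratio in a 140 s read after ATP addition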
Large screens that a line does not name were inactive.

CCOC(=O)C1(Cc2ccc(OC)cc2)CCN(S(C)(=O)=O)CC1	none
Nc1cc(-c2ccccc2)n2c(n1)nc1ccccc12	M1 antag 92
CCCCN(C(=O)c1cc(S(=O)(=O)N2CCCCCC2)ccc1OC)c1c(N)n(CCC)c(=O)[nH]c1=O	CHO-K1 Ca antag 24.8
COc1cc(-c2nc(C(=O)NCC3CCCO3)cc3c2[nH]c2ccccc23)cc(OC)c1OC (centres undefined)	none
CCOc1ccc(OCC)c(Nc2cc(C)nc3nc(C)nn23)c1	CHO-K1 Ca antag 34
Cc1ncc(CSc2ccc(Cl)cc2)c(CO)c1O	none
CCC1(c2ccc(F)cc2)NC(=O)N(CC(=O)N2c3ccccc3NC(=O)CC2C)C1=O (centres undefined)	none
O=C(NC(=S)Nc1ccc(Cl)cn1)C(c1ccccc1)c1ccccc1	none
CCOC(=O)c1c(C)oc2ccc(NS(=O)(=O)c3ccc(C(=O)O)cc3)cc12	none
O=C(NCCc1ccc(Cl)cc1)C1CCCN(c2ncnc3c2nc2n3CCCCC2)C1 (centres undefined)	none
C#Cc1cccc(Nc2nc(NCc3ccccc3OC)nc3ccsc23)c1	M1 antag 35
COC(=O)c1cccnc1Oc1ccccc1	none
CCOC(=O)C1CCCN(Cc2ccc(O)c(OC)c2)C1 (centres undefined)	CHRM1 agonist 23.5
O=C(Nc1nnc(S(=O)(=O)N2CCCCCC2)s1)c1ccccc1F	M1 antag 31
Cc1ccc(Cl)cc1NC(=O)c1ccc(CSc2nnnn2C)cc1	CHO-K1 Ca antag 26
O=c1oc2cc(O)ccc2cc1-c1nc2ccccc2o1	CHO-K1 Ca ag 31, CHRM1 agonist 54
CC(C)Cn1c(SCC(=O)Nc2ccc3[nH]c(=O)[nH]c3c2)nc2ccccc2c1=O	none
COc1ccc2c(c1)C=C([C@@H]1C[C@H]3CN(c4ccccc4)C(=O)[C@]34CCCN14)CO2	M1 antag 58
O=C(OCC(=O)N1CCCCCC1)c1ccc(Cl)c(S(=O)(=O)N2CCCC2)c1	CHO-K1 Ca ag 16
O=C1c2ccccc2-c2onc3ccc(N4CCCC4)c1c23	none
CC(C)(C)c1ccc(C(=O)NC(=S)NNC(=O)COc2ccccc2)cc1	CHRM1 agonist 24.1
CCC(C)Nc1nc2c(c(=O)n(C)c(=O)n2C)n1Cc1ccc(Cl)cc1 (centres undefined)	none
CCOC(=O)c1c(NC(=O)CSc2nccn2C)sc(C(=O)NC)c1C	none
COc1cc2c(cc1OC)C(c1cc3ccccc3oc1=O)=NC(C)(C)C2	none
O=C(Nc1ccc(-c2nc3cccnc3s2)cc1)c1cccnc1Cl	none
CCN(CC)CCNC(=O)c1ccc(NC(C)=O)cc1	none
COc1ccccc1C(=O)COC(=O)c1ccc(Cl)nc1	none
Cc1cc(C)cc(-n2c3ccc(NC(=O)Cc4cccc5ccccc45)cc3c(=O)n2C)c1	none
Cc1ccc(S(=O)(=O)N(C)C[C@@H]2OCCCC[C@@H](C)Oc3ccc(NS(=O)(=O)c4c(C)noc4C)cc3C(=O)N([C@H](C)CO)C[C@@H]2C)cc1	none
COc1ccc(Cl)cc1C(=O)NCC(c1ccco1)N1CCCC1 (centres undefined)	none
COc1cccc(-c2n[nH]nc2C2=CC(=O)C[C@H](c3ccc(F)cc3)C2)c1	none
O=C(C1CCN(c2ncnc3c2nc2n3CCCCC2)CC1)N1CCN(c2ccc(F)cc2)CC1	CHRM1 agonist 30
CN(CCCNC(=O)c1cccc(N2CCCC2=O)c1)c1ccccc1	M1 antag 29.9
Cc1ccc(/C=C2/SC(=O)NC2=S)o1	none
O=[N+]([O-])c1ccc(NC(=S)NCCc2ccc(Cl)cc2)cc1	M1 antag 35
Cc1ccc2c(CN3CCN(S(=O)(=O)/C=C/c4ccccc4)CC3)cc(=O)oc2c1	none
COc1ccccc1/C=N/NC(=O)c1ccc2c(c1)OCO2	none
CC(C)(C)c1ccc(CSc2nc(N)cc(=O)[nH]2)cc1	none
O=C(CCNC(=O)c1ccccc1Cl)Nc1cccc(S(=O)(=O)N2CCOCC2)c1	none
COc1ccc(NC(C)=O)cc1NC(C)c1nc2sc(C)c(C)c2c(=O)[nH]1 (centres undefined)	CHO-K1 Ca ag 17
Cc1ccc(CNCC(=O)Nc2ccc(N3CCOCC3)cc2)cc1	none
CC(C(=O)NCC1(c2ccccc2)CCCC1)N1CCOCC1 (centres undefined)	none
Cc1cc(C)c2nc(N3CCC(C(=O)N4CCCC4)CC3)sc2c1	M1 antag 37
CCCCn1c(N)c(N(CCOC)C(=O)c2ccc(C)o2)c(=O)[nH]c1=O	none
Cc1ccc(F)c([C@H]2C3C=CCC(c4ccccc4)C3C(=O)N2Cc2ccccc2)c1 (some centres undefined)	none
COc1ccc(N2CCN(C(=O)CC(C)S(=O)(=O)c3ccc4c(c3)NC(=O)CO4)CC2)cc1 (centres undefined)	none
COc1cc2c(-c3ccc4cc[nH]c4c3)c(-c3ccsc3)oc(=O)c2cc1OC	M1 antag 37
CC1CCCN(CCCOc2ccc(Cl)cc2Br)C1 (centres undefined)	none
COc1cc(N/C(=N/S(=O)(=O)c2ccccc2)c2ccccc2)ncn1	CHO-K1 Ca antag 25
CC1=C(C(=O)N2CCOCC2)C(c2ccc(Cl)cc2)NC(=S)N1 (centres undefined)	CHO-K1 Ca ag 20
CCOC(=O)COc1ccc2c(c1)C(=O)CC(C)(c1cccnc1)O2 (centres undefined)	CHO-K1 Ca ag 15
Cc1cc(C)c2c(n1)SCC(=O)N2CC(=O)Nc1c(C)cccc1C	none
CCOC(=O)c1cn(Cc2ccccc2)c2cc(C)nn2c1=O	none
O=C(NC1CCN(Cc2ccccc2)CC1)C1CCCN(c2nnc(-n3cccc3)s2)C1 (centres undefined)	none
CCOC(=O)C1CCCN(Cc2nc3ccc([N+](=O)[O-])cc3c(=O)n2-c2ccc(OC)cc2OC)C1 (centres undefined)	CHRM1 agonist 54.1, M1 antag 50.7
CCOC(=O)C1CCCN(C2CCN(Cc3nc(Cc4ccccc4)no3)CC2)C1 (centres undefined)	CHRM1 agonist 17
OC(CCN1CCCC1)(c1ccccc1)C1CCCCC1 (centres undefined)	M1 antag 97
CCN(C[C@H]1N[C@@](Cc2ccccc2)(C(=O)OC)[C@H]2C(=O)N(C)C(=O)[C@@H]12)S(=O)(=O)c1ccc(C(F)(F)F)cc1	M1 antag 41.4
OC(COC(c1ccccc1)c1ccccc1)CN1CCCCC1 (centres undefined)	none
OCCN(Cc1ccccn1)Cc1ccccn1	M1 antag 72
CC(=O)N(C)c1ccc(NC(=O)Nc2ccc(C)c(C)c2)cc1	M1 antag 27

Bioassay records deposited in PubChem BioAssay by The Scripps Research Institute Molecular Screening Center.
